SKN-1 block – inhibitors of C. elegans SKN-1; inhibition, % at 21.8 µM; C. elegans VP596 Pgst-4::GFP/RFP ratio, acrylamide-induced, 24 h; 0.49% of 360,000 active;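 active = interference check ratio from 0.5 to 1.5 plus GFP to RFP signal ratio inhibition reaching or exceeding a fixed threshold, cut at about 30% in these data, passing the limit was not always enough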
CRFR2-BP ag – agonists of human CRF-binding protein/CRF-R2 receptor complex. activation, % at 13.2 µM. 0.46% of 350,000 active. AID 588473. HEK293 CRF-R2/CRF-BP, calcium dye fluorescence (FLIPR); percent of saturating CRF peptide response;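 active = activation of at least 50%, plus an integration ratio under a set limit after plate pattern correction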
hiPSC survival – enhancers of human iPSC single-cell survival | hiPSC single-cell survival, ATPlite luminescence; 100% = ROCK inhibitor wells, 0% = DMSO | survival enhancement, % at 20 µM | 0.044% of 360,000 active; in the data active = survival enhancement above about 18%;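 also: cells exposed to compounds for 16 hours before the ATP read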
CRFBP-R2 block – antagonists of CRF-binding protein/CRF-R2 receptor complex. 0.59% of 350,000 active. inhibition, % at 11.8 µM. HEK293 CRF-R2/CRF-BP, CRF-induced calcium fluorescence. AID 588475;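 active = inhibition of the ligand-induced calcium signal above about 50% at the single tested concentration, limit read from the data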
Cardio protect – modulators protecting cardiomyocytes from myocardial damage; H9c2 cardiomyocytes, H2O2 injury protection, ATPLite, 2 h; protection from H2O2 cell death, % at 20 µM; 0.63% of 360,000 active; AID 588492;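 active = compounds giving at least 50% protection of heart cells from peroxide-induced death in the single-dose screen, raw or plate-pattern-corrected value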
TAG inh – inhibitors of triacylglycerol accumulation; H9c2 cells, Nile Red lipid (TAG) fluorescence; cells loaded with 200 µM oleic acid; inhibition, % at 12.5 µM; 0.66% of 230,000 active; AID 651582;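 active = pattern-corrected inhibition of lipid staining of at least 50% with the nuclear-stain viability signal not falling by more than 50%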
TAG conf – triacylglycerol accumulation inhibition, confirmation; inhibition, % at 12.5 µM; AID 651629; shares compounds with TAG inh; 71% of 990 active; H9c2 lipid accumulation, Nile Red fluorescence; cells loaded with 200 µM oleic acid;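 active = mean inhibition across replicates of 40% or more; inactive = mean inhibition below 40%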
Of the large screens only hits and unclear results are named; the others gave an inactive call (follow-up assays come after a bar, where shown). Sampled rows, rich in hits. Any-hit rate of the full collection: about 2.5%.

CCc1nc2ccc(C(=O)NCc3ccc4c(c3)OCO4)cn2c1N(CCC(C)C)CCN(C)C	TAG inh 73 (no result: CRFR2-BP ag, CRFBP-R2 block) | TAG conf inactive
CC(C)CNC(=O)c1coc(=O)c(Br)c1	TAG inh 60 | TAG conf inactive
O=C(COc1ccccc1-c1ccccc1)N/N=C/c1cccc2ccccc12	TAG inh 63.2 | TAG conf inactive
Clc1nssc1=Nc1ccccc1	none
C=CCNc1nc(Nc2ccc(OC)c(OC)c2)c2sc(-c3ccccc3)cc2n1	TAG inh 70 (no result: CRFR2-BP ag, CRFBP-R2 block) | TAG conf 82
Cc1onc(-c2ccccc2)c1C(=O)Nc1cc(C(F)(F)F)ccc1N1CCOCC1	TAG inh 52.4 | TAG conf 61.8
O=C(c1ccc2ccccc2n1)N(CCO)Cc1ccccc1	none (no result: TAG inh)
O=C1CC(Nc2ccccc2)C(=O)N1CCc1ccccc1 (stereo not drawn)	none
CC(C)(C)c1nnc(NS(=O)(=O)c2cc(Cl)ccc2Cl)s1	none
CCN(CC)C(=O)[C@H]1C[C@H](CC(=O)NCCCn2ccnc2)C(=O)N2CCc3c([nH]c4cc(CCC(=O)N(C)C)ccc34)[C@]12C	TAG inh 53.4 | TAG conf inactive
Cc1c(P(=S)(c2ccccc2)c2ccccc2)[n+]2ccccc2n1C/C=C/c1ccccc1	TAG inh 83.4 (no result: CRFR2-BP ag, CRFBP-R2 block) | TAG conf 89.8
Cc1onc(-c2ccccc2)c1C(=O)Nc1ccccc1N1CCOCC1	none
CCOC(=O)C1CCCCN1C(=O)c1cc2ccc(OC)cc2c2cc(OC)c(OC)cc12 (stereo not drawn)	TAG inh 54 | TAG conf inactive
C=CCc1c(C)nc(-c2ccccc2)nc1N/N=C/c1ccncc1	TAG inh 65.1 | TAG conf inactive
Cc1ccc(-n2nc(C)c3c(C)c(CCC(=O)Nc4ccc(CN5CCCC5)cc4)c(C)nc32)cc1	TAG inh 65 | TAG conf 59
c1ccc(OCCNc2nc(NCC3CC3)nc3cc(-c4ccccc4)sc23)cc1	TAG inh 57 (no result: CRFR2-BP ag, CRFBP-R2 block) | TAG conf 41
CC(C)NC(=O)N(C)C[C@H]1Oc2cc(C#Cc3ccc(F)cc3)ccc2S(=O)(=O)N([C@H](C)CO)C[C@H]1C	TAG inh 56 | TAG conf 63
C#CCOCCOCCOCCNc1nc(N2CCN(C(=O)[C@H](CCCCN)n3cc([C@@H](N)CO)nn3)CC2)nc(N2CCN(C(=O)[C@H](CCCCN)n3cc([C@@H](N)CC(C)C)nn3)CC2)n1	TAG inh 70 | TAG conf inactive
Cc1ccccc1OCCNc1cc(N2CC(C)NC(C)C2)ccc1[N+](=O)[O-] (stereo not drawn)	TAG inh 56 | TAG conf 62
O=C1COc2ccc(S(=O)(=O)NCc3ccc(Cl)cc3)cc2N1	none (no result: TAG inh)
CC(=O)Nc1cc(-c2ccc(C(=O)N3CCOCC3)cc2)cn2c(-c3ccc(S(C)(=O)=O)cc3)cnc12	none (no result: CRFR2-BP ag, CRFBP-R2 block)
CCOc1cc(C(C(=O)NCC2CCCO2)N(C(=O)Cn2nnc3ccccc32)c2ccccc2OC)ccc1O (stereo not drawn)	none (no result: TAG inh)
Cc1ccccc1S(=O)(=O)N1C(c2ccc(Cl)cc2)CC=C(C(=O)O)C1c1cccc(Cl)c1 (stereo not drawn)	none (no result: CRFR2-BP ag, hiPSC survival, CRFBP-R2 block, Cardio protect, TAG inh)
CCN(CC)S(=O)(=O)c1ccc(O)c(NC(=O)COc2ccc(S(=O)(=O)N3CCOCC3)cc2)c1	none
O[C@H]1CN(CC2CCCCC2)[C@@H](c2ccc(Cl)cc2)C[C@@H]1n1cc(C2CC2)nn1	none
O=C(CCn1cccn1)Nc1ccc2c(c1)OCCO2	none (no result: TAG inh)
O=C(NCc1ccc(F)cc1)c1cc(C2CCCN(S(=O)(=O)c3ccccc3)C2)on1 (stereo not drawn)	none (no result: CRFR2-BP ag, CRFBP-R2 block)
COc1ccc(NC(=O)N(C)[C@H]2C[C@H]3c4[nH]c5ccc(-c6ccc7c(c6)OCO7)cc5c4CCN3C[C@H]2[C@H](C)O)cc1	Cardio protect 54, TAG inh 60 | TAG conf 66
Cc1cccc(C)c1NC(=O)CNC(=O)c1ccccc1OCc1ccccc1	none
O=C(Nc1nc2ccc(C(=O)N3CCCCC3)cc2s1)C1CCCCC1	TAG inh 63.7 | TAG conf 68.2
O=C1NC(=O)C2(Br)Nc3ccc(Br)cc3C(=O)C2N1 (stereo not drawn)	none
Cc1cc(C)c(NC(=O)C2CC(=O)N(C3CCCC3)C2)c(C)c1 (stereo not drawn)	none
COc1ccc(OC)c(/C=N/NC(=O)c2cc3c(OC)cccc3[nH]2)c1	none
COc1cc2c(cc1OC)C(C)N(C(=O)c1cc3c(C)cc(C)cc3[nH]1)CC2 (stereo not drawn)	TAG inh 54 | TAG conf 59
COc1cc(C(=O)N2CCN(c3cc(Cl)ccc3Cl)CC2)cc(OC)c1OC	TAG inh 54.3 | TAG conf 64.8
COc1ccc(N(C(=O)c2ccco2)C(C(=O)NC2CCCC2)c2ccc(C)cc2)c(OC)c1 (stereo not drawn)	none (no result: TAG inh)
COc1ccc(/C=C2/SC(=S)N(NS(=O)(=O)c3ccccc3)C2=O)cc1	none (no result: TAG inh)
COc1cc(-c2noc(C)c2C#Cc2ccc(N)cc2)cc(OC)c1OC	TAG inh 56.9 | TAG conf 46.5
N#Cc1c(NC(=O)C2CC=CCC2C(=O)O)sc2c1CCCCCC2 (stereo not drawn)	none (no result: TAG inh)
COc1ccc(-c2nc3ccc(Cl)cn3c2NC2CCCCC2)cc1SC1CCCCC1	TAG inh 63 | TAG conf 70
COc1ccc(C(=O)Nc2ccc(Cl)cc2C(=O)NCc2ccco2)cc1OC	TAG inh 52.0 | TAG conf inactive
Cc1[nH]c(C)c(S(=O)(=O)N2CCN(c3cccc(Cl)c3)CC2)c1C(=O)N1CCCC1	none (no result: TAG inh)
Cc1cccn2c(=O)c3cc(C(=O)N4CCN(Cc5ccccc5)CC4)sc3nc12	none
Cc1cc(NC(=O)CSc2nc(-c3ccco3)cc(C(F)(F)F)n2)no1	TAG inh 66 | TAG conf 58
CN=C1c2cc3cc(OC)ccc3n2CCN1Cc1ccccc1	TAG inh 57 | TAG conf 51
COc1ccc(NC(=O)c2cc(C3CCCCN3S(=O)(=O)c3ccc(F)cc3F)on2)c(C)c1 (stereo not drawn)	none (no result: CRFR2-BP ag, CRFBP-R2 block)
COc1ccc(C(=O)Nc2sc3c(c2C(=O)NCc2ccco2)CCCC3)cc1OC	TAG inh 65.6 | TAG conf 51.8
C=CCn1c(=O)/c(=C/c2ccc(Cl)cc2)s/c1=C(\C#N)c1nnc2n1CCCCC2	none
COCCn1cnc2c(c1=O)c1nc3ccccc3nc1n2/N=C/c1ccc(OC)c(OC)c1	Cardio protect 50.6, TAG inh 67.9 | TAG conf 88.0
